From PubChem BioAssay (NCATS)
Results filed as inconclusive are left out. Where a call stands in place of a potency, no number is given. Active and inactive are the calls of the source. The call rests on the fitted dose curve; in most records, active means well fitted cell-killing curve with a large enough effect; inconclusive means small, poorly fitted or top-dose-only effect, or effect the other way; inactive means no such curve, though single readings can be large or run the other way. Bridge positions count the residues as written; N and C are the ends. Square brackets hold non-standard residues; d marks the D form. Side chains are listed from the residue outwards. Peptide text beside a SMILES is read from it. * marks the point of attachment. Phg(4-OMe) = COc1ccc([C@H](N)C(=O)O)cc1; d(aIle) = CC[C@H](C)[C@@H](N)C(=O)O; d(aThr) = C[C@@H](O)[C@@H](N)C(=O)O; NMeF = CN[C@@H](Cc1ccccc1)C(=O)O; Isobutyryl = CC(C)C(=O)*

Test: qHTS for Antimalaria activity screened against the NCATS CANVASS Library (AID 1347380); further: nearly all actives have a fitted effect of over 40% in size
Details: P. falciparum Dd2 growth, SYBR Green fluorescence, 72 h; series mostly up to 28.7 µM
How it was run: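 SYBR Green fluorescence at 485/535 nm was read 18 hr after lysis. This followed a 72 hr incubation at 37C in 5% O2, 5% CO2 of Dd2-infected erythrocytes (0.3% parasitemia, 2.5% final hematocrit) with compounds titrated over 11 concentrations.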
Potency means the concentration at half of the fitted maximal effect.

Which Potency does the source give for `O=C1CC2OCC=C3CN4C5CC3C2[C@@H]2N1c1ccccc1[C@]52C[C@@H]4C1=C[C@H]2C3CC4N(CC[C@@]45c4ccccc4N(C1=O)[C@@H]25)C/C3=C/CO` (stereo partly drawn) here?
The Potency was 2360 nM (active).

With `CCC(=O)CCCCC[C@@H]1NC(=O)[C@H]2CCCCN2C(=O)[C@H](C(C)C)NC(=O)[C@H](Cc2cn(OC)c3ccccc23)NC1=O` as the compound, how does the Potency read?
The Potency was 747 nM (active).

For `C/C(=C\[C@H](C)C(=O)CCCC1CC(=O)NC(=O)C1)[C@@H]1OC(=O)/C=C/CC/C=C/[C@H](O)[C@@H](O)[C@@H]1C`, which Potency is on record?
The Potency was 5290 nM (active).

For `C/C=C(/C)c1c(Cl)c(O)c(C)c2c1Oc1c(Cl)c(O)c(Cl)c(C)c1C(=O)O2`, which Potency is on record?
The Potency was “inactive”.

Which Potency does the source give for `C=C[C@@]1(C)CC[C@@H]([C@H](C)C(=O)/C=C/C(C)(C)O)O1` here?
Its Potency is “inactive”.

With `O=c1cc(-c2ccc(O)c(O)c2)oc2cc(O[C@@H]3O[C@H](CO)[C@@H](O)[C@H](O)[C@H]3O)cc(O)c12` as the compound, how does the Potency read?
The Potency was 236 nM (active).

Which Potency does the source give for `CC[C@H](C)[C@H]1NC(=O)[C@@H](NC(=O)C(C)C)[C@@H](C)OC(=O)[C@H](COC(=O)CNC(C)=O)NC(=O)[C@@H]([C@@H](C)O)NC(=O)[C@H](Cc2ccccc2)N(C)C(=O)[C@H](c2ccc(OC)cc2)NC1=O` (Isobutyryl-T[d(aIle)][Phg(4-OMe)][NMeF][d(aThr)]S([Gly-Ac]); ester 1-C) here?
Its Potency is “inactive”.

Which Potency does the source give for `C[n+]1cc2cc(C(N)=O)[nH]c3c(=N)c(Cl)c(N)c1c23` here?
The Potency was “inactive”.

Which Potency does the source give for `C/C1=C/[C@@H](C)[C@H](O)[C@@H](O)/C=C/CC/C=C/C(=O)O[C@@H]1[C@H](C)C(=O)CCCC1CC(=O)NC(=O)C1` here?
Its Potency is “inactive”.

Which Potency does the source give for `COc1ccc2[nH]c3c(c2c1)CCN1C[C@H]2C[C@@H](OC(=O)c4cc(OC)c(OC)c(OC)c4)[C@H](OC)[C@@H](OC)[C@H]2C[C@H]31` here?
Its Potency is 7470 nM (active).

For `C[C@]12CC[C@]3(C1)[C@H](CC2=O)C[C@@H](OC(=O)c1ccccc1)[C@H]1[C@](C)(C(=O)O)CCC[C@@]13C`, which Potency is on record?
The Potency was 13.3 nM (active).

With `CC(=O)O[C@H]1c2ccccc2-c2c3c(cc4c2[C@@H]1N(C(C)=O)CC4)OCO3` as the compound, how does the Potency read?
The Potency was “inactive”.

With `C=C[C@](Cl)(CBr)CCC=C(C)C` as the compound, how does the Potency read?
Its Potency is “inactive”.

For `C=C1CC[C@@H](Br)C(C)(C)[C@]12CC=C(C)C(=O)C2`, which Potency is on record?
The Potency was “inactive”.

With `COc1cc2c(cc1OC)[C@@H](c1ccc3c(c1)OCO3)C(C)C(C)C2=O` (stereo partly drawn) as the compound, how does the Potency read?
Its Potency is “inactive”.

With `C[C@H]1C=C[C@H]2CCCC[C@@H]2[C@H]1C(=O)[C@H]1CC2=C(C(=O)O)CCN2C1=O` as the compound, how does the Potency read?
Its Potency is “inactive”.

Which Potency does the source give for `C/C=C1/CN2C3CC1C1C=CC(=O)N4c5ccccc5[C@@]3(C[C@@H]2C2=C[C@H]3C5CC6N(CC[C@@]67c6ccccc6N(C2=O)[C@@H]37)C/C5=C/C)[C@H]14` (stereo partly drawn) here?
Its Potency is 1060 nM (active).

For `COc1cc(O)c(C(=O)[C@@H]2[C@H](CC=C(C)C)C(C)=CC[C@H]2c2ccccc2)c(O)c1`, which Potency is on record?
Its Potency is 6660 nM (active).

Which Potency does the source give for `C=C(C)CC[C@H](Cc1c(O)cc(O)c2c1O[C@H](c1ccc(O)cc1)CC2=O)C(=C)C` here?
The Potency was “inactive”.

Which Potency does the source give for `COc1cc(/C=C/C(=O)OC[C@@H](Cc2ccc(O)c(OC)c2)[C@@H](COC(=O)/C=C/c2ccc(O)c(OC)c2)Cc2ccc(O)c(OC)c2)ccc1O` here?
The Potency was 265 nM (active).

For `COc1cc2c(c(O)c1O)C(=O)c1c(coc1C)C2=O`, which Potency is on record?
The Potency was 10600 nM (active).

With `C/C=C/C1C=CC2CC(C)CC(C)C2C1C(=O)CC(=O)NC(CO)C/C=C/CCCCC` (stereo not drawn) as the compound, how does the Potency read?
Its Potency is “inactive”.

For `CC[C@H]1[C@H](C)[C@H](c2cc(OC)c(OC)cc2OC)[C@@H](C)[C@H](c2cc(OC)c(OC)cc2OC)[C@@]12C=C(OC)C(=O)C=C2OC`, which Potency is on record?
Its Potency is 1880 nM (active).
